Shown are actives, neighbours in structure and some others; about 2.3% of the full set was active somewhere.
ATXN2 expr inh – Primary qHTS for Inhibitors of ATXN expression; actives 0.72% (n = 360,000); Potency, µM (titrated, usually from 57 µM), for the others: at the top dose activity change, negative = inhibition, usual class: inhibitors; HEK-293 ATXN2-luciferase reporter, luminescence, 24 h; note: % is set by controls: 0 for no effect and ±100 for the full control effect; nearly all actives have a fitted effect of over 55% in size
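qHTS (up to 57 uM final) was run with 24 h compound exposure of reporter cells at 37 °C. Each well was multiplexed: SteadyGlo luminescence measured ATXN2-luciferase expression after a fluorogenic Gly-Phe-AFC viability readout (25 uM final).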
HepG2 tox – qHTS for Inhibitors of TGF-b: Cytotox Counterscreen | Potency, µM (doses to about 46.1 µM), for inactives: at the highest dose activity change, negative = cytotoxicity, most hits filed as cytotoxic | AID 588856, 2011 | HepG2 CAGA-GFP viability, ATP luminescence, 18 h | actives 0.76% (n = 410,000)
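CellTiter-Glo luminescence gave cytotoxicity after 18 hours at 37 degrees C. The cells were HepG2 CAGA-GFP in 1% FBS DMEM, stimulated with 500 pg/mL TGF-beta after compound addition. %Activity was normalised to no-cell wells (complete cell-killing) and DMSO (no toxicity), and curves were fitted and classified.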
TGFb inhibitor – qHTS for Inhibitors of TGF-b; HepG2 CAGA-GFP TGF-b/SMAD3 reporter, GFP fluorescence, 18 h; TGF-beta stimulated, 500 pg/mL final; Potency, µM (top dose mostly 46.1 µM), without a hit: at the highest dose activity, negative = inhibition, most hits filed as inhibitors; actives 1.2% (n = 410,000); note: % is set by controls: 0 for no effect and ±100 for the full control effect; nearly all actives have a fitted effect of over 65% in size
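Read-out: total well GFP (ex488/em500-530) summed from mean per-cell fluorescence. Cells: HEPG2 CAGA-GFP, 1% FBS DMEM, 18 h at 37 degrees C with 500 pg/mL final TGF-beta. Unstimulated wells served as the full-inhibition control; stimulated DMSO wells = 0%.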
S2 tox – Viability Counterscreen for Primary qHTS for Inhibitors of ATXN expression | S2 cells (HEK-293 line with an ATXN2-luciferase reporter) viability, CellTiter-Fluor protease fluorescence, 24 h | Potency, µM (highest dose often 56.7 µM), usual class: cytotoxic | actives 0.49% (n = 400,000); note: nearly all actives have a fitted effect of over 40% in size
Numbers without * were called inactive; i = inactive; ? = inconclusive; . = no result given; ! = a repeat was not active. Calls come from the whole dose curve; as a rule, active = well fitted curve in the direction sought with a large enough effect; inconclusive = small, poorly fitted or top-dose-only effect, or another doubt; inactive = no such curve, though single readings can be large; an effect the other way counts as inactive or inconclusive. Potency is the fitted concentration of half-maximal effect.

SMILES	ATXN2 expr inh	HepG2 tox	TGFb inhibitor	S2 tox
Cc1cnc(C)c(-c2cc(F)cc3c2OC(CNC(=O)Cc2ccccc2C)C3)n1 (centres undefined)	.	.	.	i
Cc1ccc(N(C)S(=O)(=O)c2ccc(-c3cnc(C4CC4)o3)cc2)cc1	-3.3%	-5.0%	6.31µM*	?
O=C(Nc1nsc(-c2ccccc2)n1)c1ccc(F)cc1	35.2%	2.82µM*	-4.9%	i
COc1cc2c(cc1OC)C1(Nc3c-2c(-c2ccccc2)nn3-c2ccccc2)C(=O)Nc2ccccc21 (centres undefined)	-17.5%	-13.0%	15.8µM*	i
Cc1ccc(Cl)cc1N1CCN(S(=O)(=O)c2ccc3[nH]c4c(c3c2)CCCC4)CC1	-5.6%	-3.7%	10µM*	i
COc1ccc(OCC(O)CN(CC(O)COc2ccc(OC)cc2)c2cccc(O)c2)cc1 (centres undefined)	-7.8%	10µM*	-28.4%	i
COc1cc(=O)n2c(c1C(=O)NCc1ccco1)CCN(C(=O)c1ccccc1-c1ncc[nH]1)CC2	.	.	.	i
CNC(=O)C1CCN(Cc2cc3ccccc3n2Cc2ccccc2C)CC1	-17.9%	-35.4%	-29.3%	?
CCCCN(Cc1ccco1)C(=O)c1cc2c(s1)-c1c(C)cccc1OC2	?	-21.5%	?	i
O=C(COC(=O)COc1ccccc1)Nc1ncc([N+](=O)[O-])s1	11.3%	2.7%	-5.0%	i
COc1cccc(NC(=S)NCCC(c2ccccc2)c2ccccc2)c1	-19.4%	-8.1%	?	i
CCCCNC(=O)C[C@@H]1C[C@@]2(C(=O)OC)CCCCC=C2N(Cc2ccc(Cl)cc2Cl)C1=O	?	.	.	31.6µM*
COC(=O)C[C@H]1c2cc(C(F)(F)F)ccc2S(=O)(=O)N1C(C)C	.	6.1%	-18.2%	.
COc1ccccc1C1NC(c2ccc3c(c2)OCO3)=CC(c2cc(Cl)ccc2O)N1 (centres undefined)	.	-30.2%	?	.
COc1cccc(/C=C2/Sc3ccc(C(=O)NCCN4CCCC4)cc3NC2=O)c1	.	14.1µM*	?	?
O=C(C=Cc1ccccn1)c1ccccc1	?	10µM*	6.31µM*	.
COc1cc(Cl)c(NC2=CC(=O)C(=O)c3ccccc32)c(OC)c1	?	3.55µM*	5.01µM*	25.1µM*
CCn1c(CC2C(=O)N(C)c3ccc(Br)cc32)nc2ccccc2c1=O (centres undefined)	.	-9.1%	?	.
COc1ccc2cc(CNCc3nonc3C)c(N3CCCC(CO)C3)nc2c1 (centres undefined)	.	.	.	i
CC(C)C[C@H](NC(=O)c1[nH]cnc1C(=O)Nc1ccc(Cl)cc1)C(=O)OC(C)(C)C	?	-55.3%	?	28.2µM*
CC1(Cc2cc(Cl)ccc2C(F)(F)F)C(=O)Nc2cc(F)ccc21 (centres undefined)	?	-84.7%	?	?
O=C(NC(NC(=S)Nc1ccc(Cl)cc1Cl)C(Cl)(Cl)Cl)c1cccc([N+](=O)[O-])c1 (centres undefined)	?	12.6µM*	?	?
COc1ccc(Nc2oc(COc3ccccc3OC)nc2C#N)cc1	10µM*	-1.6%	-15.5%	i
OCCN1CCN(c2ncnc3c2ncn3[C@H]2CN(Cc3ccc(-c4ccccc4)cc3)C[C@@H](CO)O2)CC1	?	-33.9%	-6.2%	.
O=C(O)CSC1=NS(=O)(=O)c2ccccc21	.	-8.3%	-6.8%	.
SMILES	ATXN2 expr inh	HepG2 tox	TGFb inhibitor	S2 tox
COc1ccc(CCNC(=O)c2ccc(Cn3c(=O)c4ccccc4n(Cc4cccc(F)c4)c3=O)cc2)cc1OC	?	-8.0%	?	28.2µM*
c1ccc(-c2nnsc2-c2ccccc2)cc1	14.9%	-4.6%	2.8%	i
Cc1onc(-c2ccccc2)c1C(=O)NNC(=S)NC(=O)c1ccc(Br)cc1	0.0%	-34.1%	0.0%	i
COCc1ccc(CN2CCOc3c(cc(-c4ccc(SC)cc4)cc3OC)C2)o1	.	.	.	i
Cc1ccc(NS(=O)(=O)c2ccc3[nH]c4c(c3c2)CCCCCC4)cc1Cl	?	12.6µM*	11.2µM*	?
CCOC(=O)Cc1[nH]nc2c1C(c1cccc(OC)c1OC)C(C#N)=C(N)O2 (centres undefined)	-2.2%	2.7%	-2.0%	i
O=C1NC(Cc2ccc(O)cc2)c2nc3ccc(Br)cc3c(=O)n2-c2cc3ccccc3cc21 (centres undefined)	?	-35.6%	12.6µM*	?
CC(C)Oc1ccc(CNC(=S)Nc2ccccc2)cc1Cl	.	-26.5%	?	?
Cc1ccc(C)c(S(=O)(=O)NCc2nc(N3CCCC3)c3cc(Cl)ccc3n2)c1	.	.	.	i
COc1cccc(C(=O)Nc2nc(-c3nnn(-c4ccccc4C(F)(F)F)c3C)ns2)c1	-24.5%	-54.1%	12.6µM*	i
CN(C)C(=O)c1ccc(/C=C/c2ccnc3ccccc23)cc1	.	-33.0%	?	.
CSc1cccc(NC(=S)N(CCCN2CCCC2)Cc2cccn2Cc2ccc(Cl)cc2)c1	14.1µM*	-175.4%	?	.
CCCCC[C@H](C)N1C[C@H](COCc2ccccc2)Oc2cc(N3CC[C@@H](N(C)C)C3)ccc2S1(=O)=O	?	.	.	28.2µM*
Cc1c(C(=O)OC/C(O)=C(\C#N)c2nc3ccccc3[nH]2)oc2ccccc12	?	-55.9%	12.6µM*	?
CCOC(=O)c1c(NC(C)=O)sc2c(OCC(O)CNC(C)(C)C)c(Br)ccc12 (centres undefined)	.	11.2µM*	?	.
COc1ccccc1C=CC(=O)C=Cc1ccccc1OC	16.8µM*	-94.2%	10µM*	.
O=C(Nc1nc2ccccc2n1Cc1ccc(Cl)cc1)c1ccco1	-24.2%	-21.4%	?	i
CC(C)c1ccc(C(O)P(=O)(OC2CCCCC2)OC2CCCCC2)cc1 (centres undefined)	.	-133.5%	?	31.6µM*
CC1(C(=O)Nc2ccc(Cl)c(C(F)(F)F)c2)Cc2c(-c3ccccc3)ccnc2O1 (centres undefined)	-4.6%	-26.6%	?	i
Cc1ccc(C)n1-c1c(C(=O)NCC(C)c2ccccc2)sc2ncccc12 (centres undefined)	-15.3%	-39.0%	11.2µM*	?
Cc1ccc(-c2noc(-c3ccc(N4CCN(C)CC4)c([N+](=O)[O-])c3)n2)cc1	18.4%	-23.7%	-28.0%	i
CCOC(=O)c1c(C)[nH]c(C2=NNC(=NC3CC3)SC2)c1C	10.6µM*	-27.8%	-5.9%	i
Cc1ccc(C(=O)N/N=C/c2cc(Br)ccc2O)cn1	2µM*	-33.9%	?	?
C(=N\Nc1nc(Nc2ccccc2)nc(Nc2ccccc2)n1)/c1ccncc1	-9.1%	12.6µM*	?	i
O=C(N/N=C/c1cc(Cl)ccc1O)c1ccncc1	?	12.6µM*	?	i
